# In PubChem BioAssay (EPA / NIEHS):
# Calls of active or inactive are those of the source. The calls were made as follows: active = hit-call score of the fitted dose curve at least 0.9, where 1 is the maximum; inactive = score below 0.9.
# Read-out: Plasminogen activator inhibitor-1 (PAI1), SERPINE1 (gene 5054)
# Test: BSK_BE3C_PAI1: BioMAP Diversity Plus: BE3C Assay for Plasminogen activator inhibitor-1 (PAI1) Biomarker Activity (AID 2283037)
# Details: primary human bronchial epithelial cells; actives raise or lower the signal
# How it was run: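 Primary human bronchial epithelial cells (BE3C system) exposed 24 h; PAI-1 quantified by ELISA. Parallel sulforhodamine B staining of total protein flags cytotoxicity. Bidirectional fit versus DMSO.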
Compound,outcome,AC50
CS(=O)(=O)c1ccc([C@@H](C[C@H]2CCC(=O)C2)C(=O)Nc2cnccn2)cc1Cl,inactive,
O=C(O)CN(CC(=O)O)CC(=O)O,inactive,
CC1(C)C(=O)NC(=O)N1CO,inactive,
CC(C)c1cccc(C(C)C)c1NC(=O)NS(=O)(=O)c1cc(C(C)(C)O)co1,inactive,
CCCC(=O)O,inactive,
C=CCCCCCCCCCCCC,inactive,
CCCCC(CC)COP(=O)(OCC(CC)CCCC)OCC(CC)CCCC (stereo not given),inactive,
CC(=O)CC(c1ccccc1)c1c(O)c2ccccc2oc1=O (stereo not given),inactive,
CCCCCCCCCC[N+](C)(C)[O-],inactive,
Oc1ccc(O)cc1,inactive,
CSc1ccc(Oc2ccc(S(N)(=O)=O)cc2CN(C)C)cc1C,inactive,
CCc1cc(C2=C(C(=O)O)N(c3ccccc3C(F)(F)F)S(=O)(=O)c3ccccc32)cc2c1OCO2,inactive,
O=C(N[C@@H](c1ccccc1)[C@@H]1CCCCN1)c1cccc(C(F)(F)F)c1Cl,,32.4 µM (active)
O=C1CCCCC1,inactive,
Cc1ccc(C(C)(C)C)c(O)c1,inactive,
CC(=O)[C@@]1(O)CC[C@H]2[C@@H]3CCC4=CC(=O)CC[C@]4(C)[C@H]3CC[C@@]21C,inactive,
CCCCC(CC)CO (stereo not given),inactive,
CC(=O)O[C@]1(C(C)=O)CC[C@H]2[C@@H]3C=C(Cl)C4=CC(=O)[C@@H]5C[C@@H]5[C@]4(C)[C@H]3CC[C@@]21C,,20 µM (active)
CC(COCC(C)OC(=O)c1ccccc1)OC(=O)c1ccccc1 (stereo not given),inactive,
Cc1occc(=O)c1O,inactive,
O=C(O)c1[nH]n(-c2ccc(S(=O)(=O)O)cc2)c(=O)c1N=Nc1ccc(S(=O)(=O)O)cc1,inactive,

# Read-out: urokinase plasminogen activator (uPA), PLAU (gene 5328)
# Test: BSK_BE3C_uPA: BioMAP Diversity Plus: BE3C Assay for urokinase plasminogen activator (uPA) Biomarker Activity (AID 2283038);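 as to outcome: uPA protein level quantified by ELISA in cell cultures; uPA read one day after compound addition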
# Details: primary human bronchial epithelial cells; actives raise or lower the signal
# How it was run: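 Primary human bronchial epithelial cells, uPA measured by ELISA 24 h after dosing. Bidirectional change relative to DMSO; cytotoxicity checked in parallel cultures by sulforhodamine B total-protein staining.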
Compound,outcome,AC50
CS(=O)(=O)c1ccc([C@@H](C[C@H]2CCC(=O)C2)C(=O)Nc2cnccn2)cc1Cl,inactive,
O=C(O)CN(CC(=O)O)CC(=O)O,inactive,
CC1(C)C(=O)NC(=O)N1CO,inactive,
CC(C)c1cccc(C(C)C)c1NC(=O)NS(=O)(=O)c1cc(C(C)(C)O)co1,inactive,
CCCC(=O)O,inactive,
C=CCCCCCCCCCCCC,inactive,
CCCCC(CC)COP(=O)(OCC(CC)CCCC)OCC(CC)CCCC (stereo not given),inactive,
NC1CCCCC1,inactive,
CC(=O)CC(c1ccccc1)c1c(O)c2ccccc2oc1=O (stereo not given),inactive,
C=CCc1ccc(OC)c(OC)c1,inactive,
CC(C)OC(=O)C(C)(C)Oc1ccc(C(=O)c2ccc(Cl)cc2)cc1,inactive,
CCCCCCCCCC[N+](C)(C)[O-],inactive,
CCCCCCCC(=O)OC,inactive,
Oc1ccc(O)cc1,,7.83 µM (active)
CSc1ccc(Oc2ccc(S(N)(=O)=O)cc2CN(C)C)cc1C,inactive,
CCc1cc(C2=C(C(=O)O)N(c3ccccc3C(F)(F)F)S(=O)(=O)c3ccccc32)cc2c1OCO2,inactive,
NCCOCCOCCN,inactive,
S=c1[nH]c2ccccc2s1,inactive,
O=C(N[C@@H](c1ccccc1)[C@@H]1CCCCN1)c1cccc(C(F)(F)F)c1Cl,,28.7 µM (active)
O=C1CCCCC1,inactive,
Cc1ccc(C(C)(C)C)c(O)c1,inactive,
CCN(CC)CCOc1ccc(C(=C(Cl)c2ccccc2)c2ccccc2)cc1,,26 µM (active)
CC(=O)[C@@]1(O)CC[C@H]2[C@@H]3CCC4=CC(=O)CC[C@]4(C)[C@H]3CC[C@@]21C,inactive,
CCCCC(CC)CO (stereo not given),inactive,
CC(=O)O[C@]1(C(C)=O)CC[C@H]2[C@@H]3C=C(Cl)C4=CC(=O)[C@@H]5C[C@@H]5[C@]4(C)[C@H]3CC[C@@]21C,,38.2 µM (active)
COc1ccc(OC(F)(F)F)cc1CN[C@H]1CCCN[C@H]1c1ccccc1,,20 µM (active)
CC(COCC(C)OC(=O)c1ccccc1)OC(=O)c1ccccc1 (stereo not given),inactive,
Cc1occc(=O)c1O,inactive,
O=C(O)c1[nH]n(-c2ccc(S(=O)(=O)O)cc2)c(=O)c1N=Nc1ccc(S(=O)(=O)O)cc1,inactive,
